# Several values for one entry are separate records, joined by “and”; a condition that tells them apart may be missing. Identical values can stand only once. Some compounds were tested as several samples or in several runs, with calls that do not always agree. Activity calls are given as the source filed them. How the source made its calls: active means hit-call score of the fitted dose curve at least 0.9, where 1 is the maximum; inactive means score below 0.9.
# Read-out: Matrix Metallopeptidase 1 (MMP1), MMP1 (gene 4312)
# Assay: BSK_MyoF_MMP1: BioMAP Diversity Plus: MyoF Assay for Matrix Metallopeptidase 1 (MMP1) Biomarker Activity (AID 2284268)
# Conditions: primary human lung fibroblasts
# In short: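 ELISA readout of MMP1 in primary human lung fibroblast cultures, 24 h post-dosing. Gain of signal versus DMSO vehicle control defines activity. Parallel SRB staining (0.1% after 10% TCA fixation, 560 nm) flags overt cytotoxicity.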
SMILES,outcome,AC50
FC(F)C(F)(F)COCC1CO1 (stereo not drawn),inactive,–
FC(F)(F)C(F)(F)C(F)(F)C(F)(F)C(F)(F)C(F)(F)I,–,14 µM (active) and 21.6 µM (active)
FC(F)(F)COC(OCC(F)(F)F)OCC(F)(F)F,inactive,–
OCCC(F)(F)C(F)(F)C(F)(F)C(F)(F)F,inactive,–
C[Si](C)(C)C(F)(F)C(F)(F)C(F)(F)F,inactive,–
S=P(N1CC1)(N1CC1)N1CC1,inactive,–
OCc1c[nH]c2ccccc12,–,16.8 µM (active)
Cc1cccc(O)c1C,inactive,–
FC(F)=C(F)C(F)(F)C(F)(F)C(F)(F)C(F)(F)C(F)(F)C(F)(F)F,inactive,–
O=S(=O)(O)CCC(F)(F)C(F)(F)C(F)(F)C(F)(F)C(F)(F)C(F)(F)F,inactive,–
NCC(F)(F)C(F)(F)C(F)(F)C(F)(F)F,inactive,–
OC(O)(C(F)C(O)(O)C(F)(F)F)C(F)(F)F,inactive,–
O=C(Cl)C(F)(F)C(F)(F)C(F)(F)C(=O)Cl,inactive,–

# Read-out: TIMP metallopeptidase inhibitor 1 (TIMP1), TIMP1 (gene 7076)
# Assay: BSK_MyoF_TIMP1: BioMAP Diversity Plus: MyoF Assay for TIMP metallopeptidase inhibitor 1 (TIMP1) Biomarker Activity (AID 2284269)
# Conditions: primary human lung fibroblasts
# In short: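 ELISA quantified TIMP-1 levels after 24 h dosing of primary human lung fibroblasts, with DMSO as baseline. Parallel SRB total protein staining (0.1% SRB after TCA fixation, 560 nm) flagged overt cytotoxicity.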
SMILES,outcome,AC50
FC(F)C(F)(F)COCC1CO1 (stereo not drawn),inactive,–
FC(F)(F)C(F)(F)C(F)(F)C(F)(F)C(F)(F)C(F)(F)I,inactive,–
FC(F)(F)COC(OCC(F)(F)F)OCC(F)(F)F,inactive,–
OCCC(F)(F)C(F)(F)C(F)(F)C(F)(F)F,inactive,–
C[Si](C)(C)C(F)(F)C(F)(F)C(F)(F)F,inactive,–
S=P(N1CC1)(N1CC1)N1CC1,inactive,–
OCc1c[nH]c2ccccc12,inactive,–
Cc1cccc(O)c1C,inactive,–
FC(F)=C(F)C(F)(F)C(F)(F)C(F)(F)C(F)(F)C(F)(F)C(F)(F)F,inactive,–
O=S(=O)(O)CCC(F)(F)C(F)(F)C(F)(F)C(F)(F)C(F)(F)C(F)(F)F,inactive,–
NCC(F)(F)C(F)(F)C(F)(F)C(F)(F)F,inactive,307 nM (active)
OC(O)(C(F)C(O)(O)C(F)(F)F)C(F)(F)F,inactive,991 nM (active)
O=C(Cl)C(F)(F)C(F)(F)C(F)(F)C(=O)Cl,inactive,–

# Read-out: Matrix Metallopeptidase 1 (MMP1), MMP1 (gene 4312)
# Assay: BSK_BF4T_MMP1: BioMAP Diversity Plus: BF4T Assay for Matrix Metallopeptidase 1 (MMP1) Biomarker Activity (AID 2284270)
# Conditions: primary human bronchial epithelial cells with fibroblasts
# In short: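 Co-culture of human bronchial epithelial cells and dermal fibroblasts; MMP-1 levels measured by ELISA 24 hours after chemical dosing, relative to DMSO. Cytotoxicity checked in parallel cultures by SRB total-protein staining.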
row,SMILES,outcome
1,FC(F)C(F)(F)COCC1CO1 (stereo not drawn),inactive
2,FC(F)(F)C(F)(F)C(F)(F)C(F)(F)C(F)(F)C(F)(F)I,inactive
3,FC(F)(F)COC(OCC(F)(F)F)OCC(F)(F)F,inactive
4,OCCC(F)(F)C(F)(F)C(F)(F)C(F)(F)F,inactive
5,C[Si](C)(C)C(F)(F)C(F)(F)C(F)(F)F,inactive
6,FC(F)=C(F)C(F)(F)C(F)(F)C(F)(F)C(F)(F)C(F)(F)C(F)(F)F,inactive
7,O=S(=O)(O)CCC(F)(F)C(F)(F)C(F)(F)C(F)(F)C(F)(F)C(F)(F)F,inactive
8,NCC(F)(F)C(F)(F)C(F)(F)C(F)(F)F,inactive
9,OC(O)(C(F)C(O)(O)C(F)(F)F)C(F)(F)F,inactive
10,O=C(Cl)C(F)(F)C(F)(F)C(F)(F)C(=O)Cl,inactive

# Source: PubChem BioAssay (EPA / NIEHS)
